Here are results for 36 sequences from PMC7862700, “An all-to-all approach to the identification of sequence-specific readers for epigenetic DNA modifications on cytosine”.

Common to all, as to assay: DAPPL (digital affinity profiling via proximity ligation, sequencing); 10 mM Tris-HCl pH 7.5, 50 mM NaCl, 1 mM DTT, 4% glycerol, room temperature, 30 min; GST-TFs on glutathione beads, 16-mer random dsDNA library, 0.1% formaldehyde crosslink after washing; high values mean tight binding
Common to all, as to conditions: protein: recombinant; tags: N-terminal GST; dsDNA, one strand shown

One test concerns the target T1, FLI1 (Homo sapiens, UniProt Q01543 1-452).
T1 sequence: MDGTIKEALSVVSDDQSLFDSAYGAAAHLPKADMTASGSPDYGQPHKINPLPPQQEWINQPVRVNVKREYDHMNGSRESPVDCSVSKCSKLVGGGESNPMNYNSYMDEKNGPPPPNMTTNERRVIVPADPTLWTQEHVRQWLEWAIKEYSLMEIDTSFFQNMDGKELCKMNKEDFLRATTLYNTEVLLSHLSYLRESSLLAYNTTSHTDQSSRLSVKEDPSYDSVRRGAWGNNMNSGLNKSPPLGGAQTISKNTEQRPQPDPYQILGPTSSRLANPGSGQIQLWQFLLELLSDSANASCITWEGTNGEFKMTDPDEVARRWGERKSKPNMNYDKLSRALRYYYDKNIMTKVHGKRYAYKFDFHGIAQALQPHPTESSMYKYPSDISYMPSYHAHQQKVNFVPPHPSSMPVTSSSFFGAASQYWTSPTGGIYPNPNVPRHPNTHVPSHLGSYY
An outline of the steps:
(§1)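 Binding signal is defined as a hexamer's read frequency for one factor over its frequency for the tag-only sample. To obtain reads, GST-fused human transcription factors were expressed in yeast, captured on glutathione beads, barcoded with DNA and pooled with that sample. Pools met 200 nmole of a 16-mer random double-stranded DNA library in Tris/NaCl/DTT/glycerol buffer for 30 min at room temperature before washing, 0.1% formaldehyde crosslinking, proximity ligation (BsaI/T4 ligase, 1 h, 37 °C), PCR and Illumina NextSeq500 sequencing.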

A further test deals with T2, ELF5 (Homo sapiens, UniProt Q9UKW6-2 1-255).
T2 sequence: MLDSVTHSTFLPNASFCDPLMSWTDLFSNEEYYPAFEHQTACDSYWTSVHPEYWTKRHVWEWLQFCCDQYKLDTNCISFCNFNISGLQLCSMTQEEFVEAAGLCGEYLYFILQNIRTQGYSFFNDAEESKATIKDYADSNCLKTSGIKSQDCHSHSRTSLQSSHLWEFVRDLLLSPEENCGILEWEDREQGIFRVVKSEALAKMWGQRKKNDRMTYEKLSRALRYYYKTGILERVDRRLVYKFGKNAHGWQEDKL
An outline of the steps:
as §1

The next test has as its target T3, ELK3 (Homo sapiens, UniProt P41970 1-407).
T3 sequence: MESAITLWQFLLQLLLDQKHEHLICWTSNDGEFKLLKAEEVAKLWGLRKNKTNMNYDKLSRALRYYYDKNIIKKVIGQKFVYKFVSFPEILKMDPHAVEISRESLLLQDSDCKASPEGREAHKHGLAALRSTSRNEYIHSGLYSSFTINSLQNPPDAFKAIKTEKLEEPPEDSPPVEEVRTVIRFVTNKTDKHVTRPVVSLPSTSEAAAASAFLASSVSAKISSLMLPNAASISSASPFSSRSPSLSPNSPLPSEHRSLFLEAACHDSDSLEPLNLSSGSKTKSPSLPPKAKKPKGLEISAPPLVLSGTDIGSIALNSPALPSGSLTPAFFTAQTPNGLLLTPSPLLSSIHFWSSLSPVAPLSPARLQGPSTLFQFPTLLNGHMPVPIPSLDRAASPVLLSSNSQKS
An outline of the steps:
as §1

The target in a further test is T4, ELF3 (Homo sapiens, UniProt P78545 1-371).
T4 sequence: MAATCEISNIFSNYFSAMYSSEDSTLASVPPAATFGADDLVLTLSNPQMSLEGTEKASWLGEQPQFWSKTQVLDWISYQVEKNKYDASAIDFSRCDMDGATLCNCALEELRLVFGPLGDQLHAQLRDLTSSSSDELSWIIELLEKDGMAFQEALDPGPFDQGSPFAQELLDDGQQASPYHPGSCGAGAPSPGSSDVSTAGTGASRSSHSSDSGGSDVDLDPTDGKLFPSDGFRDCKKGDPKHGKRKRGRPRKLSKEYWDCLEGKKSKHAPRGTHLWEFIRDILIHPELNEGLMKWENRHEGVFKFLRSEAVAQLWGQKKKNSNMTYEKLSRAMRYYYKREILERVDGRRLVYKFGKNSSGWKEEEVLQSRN
An outline of the steps:
as §1

The target in a further test is CRX (Homo sapiens, UniProt O43186 1-299). An outline of the steps:
as §1

CRX, sequence (O43186 whole entry): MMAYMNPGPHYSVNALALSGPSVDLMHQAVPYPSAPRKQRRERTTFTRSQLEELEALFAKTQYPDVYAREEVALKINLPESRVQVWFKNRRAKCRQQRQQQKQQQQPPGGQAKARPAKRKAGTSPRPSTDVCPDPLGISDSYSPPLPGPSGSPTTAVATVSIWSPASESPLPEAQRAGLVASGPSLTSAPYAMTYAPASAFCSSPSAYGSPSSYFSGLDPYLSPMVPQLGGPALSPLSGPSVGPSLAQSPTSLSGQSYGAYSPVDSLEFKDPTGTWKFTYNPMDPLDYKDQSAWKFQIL

Consider GCCTGA, for which the binding signal with FLI1 is 1.05 fold enrichment (6-mer frequency, TF over GST control); in the test with ELF5 it was 1.05 fold enrichment (6-mer frequency, TF over GST control).
As to ACCAAA, the binding signal in the test with FLI1 is 1.01 fold enrichment (6-mer frequency, TF over GST control).
On to CTGGGC, for which the binding signal was 1.15 fold enrichment (6-mer frequency, TF over GST control) with FLI1 and 1.02 fold enrichment (6-mer frequency, TF over GST control) with ELK3.
With TGGGGT, the binding signal was 1.02 fold enrichment (6-mer frequency, TF over GST control) with FLI1; 1.17 fold enrichment (6-mer frequency, TF over GST control) in the test with ELK3; 1.01 fold enrichment (6-mer frequency, TF over GST control) with ELF5.
In the case of CGTTTG, the binding signal with FLI1 was 1.05 fold enrichment (6-mer frequency, TF over GST control); with ELK3 it was 1 fold enrichment (6-mer frequency, TF over GST control); in the test with ELF3, 1.02 fold enrichment (6-mer frequency, TF over GST control); with ELF5, 1.1 fold enrichment (6-mer frequency, TF over GST control).
Take AGCGCT: the binding signal was 1.1 fold enrichment (6-mer frequency, TF over GST control) in the test with FLI1; 1.14 fold enrichment (6-mer frequency, TF over GST control) with ELK3; 1.01 fold enrichment (6-mer frequency, TF over GST control) with CRX; 1 fold enrichment (6-mer frequency, TF over GST control) with ELF5.
As to CAGCCT, the binding signal with FLI1 is 1.14 fold enrichment (6-mer frequency, TF over GST control); in the test with CRX, 1.06 fold enrichment (6-mer frequency, TF over GST control).
GCTAAC: the binding signal was 1.11 fold enrichment (6-mer frequency, TF over GST control) in the test with FLI1 and 1.18 fold enrichment (6-mer frequency, TF over GST control) with ELK3.
In the case of ACGCGG, the binding signal with FLI1 was 1.04 fold enrichment (6-mer frequency, TF over GST control); with ELK3, 1.05 fold enrichment (6-mer frequency, TF over GST control); in the test with ELF3, 1.07 fold enrichment (6-mer frequency, TF over GST control); with ELF5, 1.07 fold enrichment (6-mer frequency, TF over GST control).
Regarding CCAAGC, the binding signal is 1.01 fold enrichment (6-mer frequency, TF over GST control) with FLI1 and 1.2 fold enrichment (6-mer frequency, TF over GST control) in the test with ELF3.
Consider CGCGTT, for which the binding signal with FLI1 was 1.1 fold enrichment (6-mer frequency, TF over GST control); with ELK3, 1.06 fold enrichment (6-mer frequency, TF over GST control); with ELF3 it was 1.05 fold enrichment (6-mer frequency, TF over GST control); in the test with ELF5, 1.02 fold enrichment (6-mer frequency, TF over GST control).
Consider CCGCAG, for which the binding signal is 1.12 fold enrichment (6-mer frequency, TF over GST control) with FLI1; 1.14 fold enrichment (6-mer frequency, TF over GST control) in the test with ELK3; 1.19 fold enrichment (6-mer frequency, TF over GST control) in the test with ELF3; 1.04 fold enrichment (6-mer frequency, TF over GST control) in the test with ELF5.
As to CGCACG, the binding signal was 1.1 fold enrichment (6-mer frequency, TF over GST control) with FLI1; 1.02 fold enrichment (6-mer frequency, TF over GST control) with ELK3; 1.02 fold enrichment (6-mer frequency, TF over GST control) with ELF5.
AGGACC: the binding signal in the test with FLI1 is 1.13 fold enrichment (6-mer frequency, TF over GST control); in the test with ELK3 it was 1.15 fold enrichment (6-mer frequency, TF over GST control); in the test with ELF5, 1.1 fold enrichment (6-mer frequency, TF over GST control).
Regarding TCAGTT, the binding signal with FLI1 is 1.02 fold enrichment (6-mer frequency, TF over GST control); with ELK3 it was 1.09 fold enrichment (6-mer frequency, TF over GST control).
Consider CCCGTC, for which the binding signal in the test with FLI1 is 1.12 fold enrichment (6-mer frequency, TF over GST control); in the test with ELF3, 1.03 fold enrichment (6-mer frequency, TF over GST control); with ELF5, 1.12 fold enrichment (6-mer frequency, TF over GST control).
For CAGCAT, the binding signal with FLI1 is 1.04 fold enrichment (6-mer frequency, TF over GST control); in the test with ELK3 it was 1.19 fold enrichment (6-mer frequency, TF over GST control); with ELF3, 1.07 fold enrichment (6-mer frequency, TF over GST control).
As for CGTTGT, the binding signal with FLI1 is 1.15 fold enrichment (6-mer frequency, TF over GST control); in the test with ELF5, 1.07 fold enrichment (6-mer frequency, TF over GST control).
On to GCACAC, for which the binding signal with FLI1 was 1.02 fold enrichment (6-mer frequency, TF over GST control); in the test with ELF3, 1.03 fold enrichment (6-mer frequency, TF over GST control).
On to CGTCCA, for which the binding signal was 1.13 fold enrichment (6-mer frequency, TF over GST control) in the test with FLI1 and 1.13 fold enrichment (6-mer frequency, TF over GST control) with ELK3.
As to CAATGG, the binding signal with FLI1 was 1.14 fold enrichment (6-mer frequency, TF over GST control).
Take TGCGCC: the binding signal in the test with FLI1 was 1.17 fold enrichment (6-mer frequency, TF over GST control); in the test with ELK3, 1.07 fold enrichment (6-mer frequency, TF over GST control); in the test with ELF3 it was 1.03 fold enrichment (6-mer frequency, TF over GST control); in the test with ELF5, 1.11 fold enrichment (6-mer frequency, TF over GST control).
In the case of CACCGG, the binding signal is 1.11 fold enrichment (6-mer frequency, TF over GST control) with FLI1; 1.16 fold enrichment (6-mer frequency, TF over GST control) in the test with ELK3; 1.17 fold enrichment (6-mer frequency, TF over GST control) in the test with ELF3; 1.03 fold enrichment (6-mer frequency, TF over GST control) with ELF5.
For the sequence TCGTCC, the binding signal was 1.1 fold enrichment (6-mer frequency, TF over GST control) with FLI1; 1.18 fold enrichment (6-mer frequency, TF over GST control) with ELK3; 1.08 fold enrichment (6-mer frequency, TF over GST control) in the test with ELF3; 1.02 fold enrichment (6-mer frequency, TF over GST control) in the test with ELF5.
Consider TGGGCA, for which the binding signal with FLI1 was 1.05 fold enrichment (6-mer frequency, TF over GST control); with ELK3 it was 1.19 fold enrichment (6-mer frequency, TF over GST control).
As for TCAAGC, the binding signal with FLI1 is 1.03 fold enrichment (6-mer frequency, TF over GST control); in the test with ELK3 it was 1.09 fold enrichment (6-mer frequency, TF over GST control); with ELF3 it was 1.04 fold enrichment (6-mer frequency, TF over GST control); with CRX, 1.06 fold enrichment (6-mer frequency, TF over GST control).
In the case of ACGGTA, the binding signal was 1.02 fold enrichment (6-mer frequency, TF over GST control) with FLI1 and 1.05 fold enrichment (6-mer frequency, TF over GST control) with ELF5.
In the case of GTAACC, the binding signal in the test with FLI1 is 1.04 fold enrichment (6-mer frequency, TF over GST control); in the test with ELK3, 1.04 fold enrichment (6-mer frequency, TF over GST control); with ELF5, 1.07 fold enrichment (6-mer frequency, TF over GST control).
Take ACGCCG: the binding signal is 1.15 fold enrichment (6-mer frequency, TF over GST control) in the test with FLI1; 1.11 fold enrichment (6-mer frequency, TF over GST control) with ELK3; 1.15 fold enrichment (6-mer frequency, TF over GST control) with ELF3.
Take ATAGCC: the binding signal with FLI1 was 1.03 fold enrichment (6-mer frequency, TF over GST control); in the test with ELK3 it was 1.01 fold enrichment (6-mer frequency, TF over GST control); with ELF3, 1.15 fold enrichment (6-mer frequency, TF over GST control); with CRX, 1.02 fold enrichment (6-mer frequency, TF over GST control).
GGTCAC: the binding signal with FLI1 is 1.08 fold enrichment (6-mer frequency, TF over GST control); in the test with ELF3, 1.05 fold enrichment (6-mer frequency, TF over GST control).
CCCAAG: the binding signal is 1.09 fold enrichment (6-mer frequency, TF over GST control) with FLI1; 1 fold enrichment (6-mer frequency, TF over GST control) with ELK3; 1.12 fold enrichment (6-mer frequency, TF over GST control) with ELF3.
As to TCACCG, the binding signal was 1.06 fold enrichment (6-mer frequency, TF over GST control) with FLI1; 1.13 fold enrichment (6-mer frequency, TF over GST control) with ELK3; 1.07 fold enrichment (6-mer frequency, TF over GST control) in the test with ELF3; 1.01 fold enrichment (6-mer frequency, TF over GST control) with ELF5.
With GCAAAC, the binding signal with FLI1 is 1.04 fold enrichment (6-mer frequency, TF over GST control); with ELK3, 1.04 fold enrichment (6-mer frequency, TF over GST control); with ELF3, 1.13 fold enrichment (6-mer frequency, TF over GST control).
Turning to ACCGGC, the binding signal was 1.07 fold enrichment (6-mer frequency, TF over GST control) with FLI1; 1.11 fold enrichment (6-mer frequency, TF over GST control) with ELK3; 1.21 fold enrichment (6-mer frequency, TF over GST control) in the test with ELF3; 1.11 fold enrichment (6-mer frequency, TF over GST control) with ELF5.
For the sequence TGCAAG, the binding signal in the test with FLI1 was 1.09 fold enrichment (6-mer frequency, TF over GST control); in the test with ELF3, 1.15 fold enrichment (6-mer frequency, TF over GST control); in the test with ELF5, 1.05 fold enrichment (6-mer frequency, TF over GST control).
